Luc counter – Counterscreen for Luciferase (Kinase-Glo TM) Inhibition | Luciferin 4-monooxygenase (Photuris pensylvanica), Q27757 | Kinase-Glo luciferase, ATP luminescence, 8 min | Potency, µM (titrated, usually from 38.3 µM), for the others: top-dose activity change, negative = inhibition, most hits filed as inhibitors | actives 0.28% (n = 200,000); further: on the % scale 0 is the no-effect control and ±100 the full control effect; nearly all actives have a fitted effect of over 60% in size
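Recombinant Kinase-Glo luciferase, 10 uM ATP (linear range), luciferin; imidazole pH 7.2 / KCl / MgCl2 / Tween / BSA buffer; 8 min RT; luminescence.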
FLuc modulator – qHTS profiling assay for firefly luciferase inhibitor/activator using purifed enzyme and Km concentrations of substrates (counterscreen for miR-21 project). actives 6.9% (n = 360,000). Potency, µM (titrated, usually from 57.5 µM), for the others: at the highest dose activity change, negative = inhibition, hits mostly inhibitors. purified FLuc, Km substrates, luminescence inhibition. Luciferin 4-monooxygenase (Photinus pyralis), P08659;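 further: plate controls were vehicle for no effect and reference inhibitor for full effect; nearly all actives have a fitted effect of over 55% in size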
Target sequence (P08659 whole entry, looked up): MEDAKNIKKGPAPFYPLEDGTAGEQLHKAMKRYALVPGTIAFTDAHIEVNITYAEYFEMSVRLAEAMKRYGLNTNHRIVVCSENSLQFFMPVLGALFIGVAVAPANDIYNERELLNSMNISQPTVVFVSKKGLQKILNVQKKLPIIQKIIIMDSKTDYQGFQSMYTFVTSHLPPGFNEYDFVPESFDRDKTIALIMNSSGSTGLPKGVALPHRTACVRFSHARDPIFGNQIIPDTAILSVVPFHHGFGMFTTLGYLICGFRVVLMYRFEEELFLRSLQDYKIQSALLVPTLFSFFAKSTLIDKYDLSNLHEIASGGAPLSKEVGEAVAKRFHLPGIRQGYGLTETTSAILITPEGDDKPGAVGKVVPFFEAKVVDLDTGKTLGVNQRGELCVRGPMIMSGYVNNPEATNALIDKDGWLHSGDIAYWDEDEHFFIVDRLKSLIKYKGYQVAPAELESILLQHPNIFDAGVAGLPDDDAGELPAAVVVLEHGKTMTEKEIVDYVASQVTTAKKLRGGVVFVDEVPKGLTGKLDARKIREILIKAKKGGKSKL
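Purified P. pyralis luciferase, 10 nM final, with Km-level 10 uM D-luciferin and 10 uM ATP in 50 mM Tris acetate pH 7.5, 10 mM Mg acetate, 0.01% Tween-20, 0.05% BSA; 6-point qHTS titration about 60 µM downward; luminescence read.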
NPC1 prom act – qHTS Assay for NPC1 Promoter Activators | Huh7 NPC1 promoter luciferase reporter, 24 h | Potency, µM (highest dose often 9.22 µM), for inactives: top-dose activation, actives largely listed as activators | actives 2.4% (n = 320,000); further: % of control where 0% means no effect; nearly all actives have a fitted effect of over 60% in size
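Luciferase expression driven by the NPC1 promoter was measured in stably transfected Huh7 cells after a 24 h compound incubation, using a luciferase reagent and a luminescence read.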
SMN2 splice up – qHTS Assay for Enhancers of SMN2 Splice Variant Expression | Potency, µM (titrated, usually from 46.1 µM), inactives show top-dose activity change, positive = activation, actives largely listed as activators | HEK293 SMN2-luciferase splicing reporter, luminescence, 30-36 h | AID 1458, 2008 | actives 2.8% (n = 210,000); further: % of control where 0% means no effect; nearly all actives have a fitted effect of over 55% in size
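qHTS luciferase splicing reporter: luminescence rises when SMN2 exon 7 is included in transfected HEK293 cells. Compound exposure lasted 30-36 h at 37C, with 4.5 mM final sodium butyrate as control, followed by a ONE-Glo read.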
ELG1 genotoxic – qHTS screen for small molecules that induce genotoxicity in human embryonic kidney (HEK293T) cells expressing luciferase-tagged ELG1; Potency, µM (highest dose often 46 µM), for the others: at the top dose activity change, positive = activation, usual class: activators; HEK293T ELG1-luciferase reporter, luminescence, 16 h; actives 1.3% (n = 330,000); AID 504466, 2011; further: % of control where 0% means no effect; nearly all actives have a fitted effect of over 60% in size
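16 hr compound incubation (37 °C, 5% CO2) of HEK293T cells carrying luciferase-tagged ELG1; luciferase then measured by ONE-Glo luminescence after 30 min at RT.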
Rab9 promoter act – qHTS Assay for Rab9 Promoter Activators. Huh7 Rab9 promoter-luciferase reporter, luminescence, 24 h. actives 2.8% (n = 320,000). Potency, µM (doses to about 9.22 µM), for the others: at the highest dose activation, negative = inhibition, actives largely listed as activators; further: % of control where 0% means no effect; nearly all actives have a fitted effect of over 60% in size
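Promoter activation is measured as luciferase luminescence in Huh7 cells stably transfected with a Rab9 promoter–luciferase construct, following 24 h compound exposure at 37 °C and 10 min reagent incubation at ambient temperature.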
* marks the source's active call; other numbers are inactive results; u = inconclusive; x = no result shown; [ ] = dose if it differs, or a comment. Shown are actives, neighbours in structure and some others; about 7.5% of the full set was active somewhere. The call rests on the fitted dose curve; in most records, active means well fitted curve in the direction sought with a large enough effect; inconclusive means small, poorly fitted or top-dose-only effect, or another doubt; inactive means no such curve, though single readings can be large; an effect the other way counts as inactive or inconclusive. Potency means the concentration at half of the fitted maximal effect.

SMILES	Luc counter	FLuc modulator	NPC1 prom act	SMN2 splice up	ELG1 genotoxic	Rab9 promoter act
Cc1oc(C(C)(C)C)cc1C(=O)Nc1ccc(C(=O)O)cc1	3%	17µM*	u	u	17%	u
CC(OC(=O)/C(C#N)=C/c1ccco1)C(=O)N(C)c1ccccc1 (stereo unspecified)	x	x	x	x	2%	x
O=C(Nc1nc(-c2ccccn2)cs1)c1ncc(Cl)c(Cl)c1Cl	-3%	u	-5%	-10%	-10%	-2%
CCOC(=O)C1=CN(CC)S(=O)(=O)NC1c1cccc(OC)c1 (stereo unspecified)	x	x	x	x	0%	x
CCc1ccc(-c2nnn(CCC(=O)OC)n2)cc1	-7%	15µM*	-5%	-16%	5%	-10%
FC(F)(F)c1ccccc1NC(=S)Nn1cnnc1	x	2%	-3%	x	1%	-2%
COc1cccc(OCCSc2nnc3sc4ccccc4n23)c1	-3%	19µM*	16%	u	u	10%
CCCCc1nc2cc(C(=O)N(C)CCc3cn[nH]c3)ccc2o1	x	u	26%	x	11%	27%
O=C(Nc1nnc(SCC(=O)N2CCCc3ccccc32)s1)c1ccc2ccccc2c1	0%	1.2µM*	u	11µM*	u	2.8µM*
COC(=O)c1cc(N=Nc2c(C)[nH]c3ccccc23)cc(C(=O)OC)c1	x	-1%	0%	x	2%	-9%
CCCOc1ccc(/C=C/c2c([N+](=O)[O-])c(=O)n(C)c(=O)n2C)cc1	x	-2%	-7%	x	-7%	0%
COc1ccc(OCc2cc(C(=O)N(C)Cc3cc(C)no3)no2)c(Cl)c1	x	6µM*	2.8µM*	x	u	4µM*
CCCC(=O)Nc1nnc(-c2ccc3c(c2)OCCO3)o1	7%	15µM*	16%	u	-5%	2%
Cc1c(OC(C)C(=O)NCC2CCC(C(=O)O)CC2)ccc2c3c(c(=O)oc12)CCCC3 (stereo unspecified)	x	5%	-2%	x	4%	-1%
COc1ccc(NC(=O)C2=Cc3ccccc3OC2)cc1	-2%	1.5µM*	0.4µM*	7.9µM*	0.52µM*	0.56µM*
CSc1nsc2nc(=O)c(/C=C3\C=Nc4ccccc43)c(N)n12	-2%	17µM*	14%	3%	u	28%
Cc1cc(C(=O)N/N=C/c2ccccn2)n[nH]1	-6%	u	10%	3%	12%	23%
COc1ccc(NC(=O)CCC(=O)Nc2ccc3nc(N4CCOCC4)cc(C)c3c2)c(OC)c1	x	2.7µM*	u	x	u	2.5µM*
COc1ccccc1COc1ccc2c(C)c(CCC(=O)O)c(=O)oc2c1C	x	24µM*	-1%	x	5%	3%
CCOC(=O)c1ccc(NC(=O)c2cn(-c3ccccc3)nc2-c2ccc(OC)c(OC)c2)cc1	x	-1%	x	10%	x	x
O=C(Nc1nccs1)c1cc2c(s1)CCCCC2	7.1µM*	0.085µM*	1µM*	-66%	x	0.79µM*
CCn1nc2cc(C(=O)NCCc3cccs3)ccc2c1OC	-17%	6.7µM*	2.5µM*	u	u	1.1µM*
CCOC(=O)/C(N=Nc1ccc2c(c1)OCO2)=C(\C)O	-10%	13µM*	4µM*	11µM*	u	2.5µM*
Cc1nc2ccc(NC(=O)c3ccc([N+](=O)[O-])cc3)cc2s1	3%	-2%	11%	-14%	8%	13%
Cc1cc(/C=N/n2c(COc3ccccc3C)nc3ccccc3c2=O)c(O)c([N+](=O)[O-])c1	-7%	24µM*	5%	-97%	12%	1%
SMILES	Luc counter	FLuc modulator	NPC1 prom act	SMN2 splice up	ELG1 genotoxic	Rab9 promoter act
CCCOc1ccc(C(=O)Nc2ccc(CN3CCOCC3)cc2)cc1	x	13µM*	8%	x	1%	-1%
CC(C)(C)c1ccc(C(=O)Cn2nc(C(=O)O)c3ccccc3c2=O)cc1	x	9.5µM*	-8%	x	-8%	0%
Cc1c(Cc2ccccc2)c(=O)oc2c(C)c(OCC(=O)N3CCC(C(=O)O)CC3)ccc12	x	17µM*	0%	x	2%	5%
O=C(COC(=O)CC1CCCC1)Nc1ccc(Cl)cc1	x	30µM*	2%	x	-5%	-1%
O=C(N/N=C/c1cn(-c2cccs2)nc1-c1ccccc1)c1ccc(O)cc1	-20%	4.3µM*	7%	u	-19%	4%
Cc1cc(C=C2C(=O)c3ccccc3C2=O)c(C)n1-c1ccccc1	u	0.12µM*	8%	-71%	u	4%
Cc1c(C)n(C)c2ccc(C(=O)NCCCN3CCCC3)cc12	x	0%	-1%	x	6%	-9%
COc1ccc(Cl)c2sc(N3CCN(C(C)=O)CC3)nc12	x	2%	12%	x	0%	-1%
CC(/C=N/NC(=O)c1cc(C2CC2)[nH]n1)=C\c1ccccc1	x	u	-2%	x	5%	13%
O=C(Nc1ccc2[nH]c(=O)c(=O)[nH]c2c1)c1cccc(F)c1	x	1%	x	u	x	x
NC(=O)C1CCCN(C(=S)Nc2ccccc2)C1 (stereo unspecified)	1%	0%	-3%	-21%	0%	2%
O=C(NCc1ccco1)/C(=C/c1ccc(C(F)(F)F)cc1)c1nc2ccccc2[nH]1	-6%	12µM*	10%	25%	u	15%
COc1ccc(O)c(/C=N/NC(=O)c2cccc(N3CCCC3=O)c2)c1	x	11µM*	-39%	x	13%	-8%
Oc1[nH]c2ccccc2c1N=Nc1ccc(F)cc1	-5%	4.8µM*	23%	-12%[1.84 µM]	u	u
CCC(=O)N1CCc2cc(Br)cc(S(=O)(=O)N3CCN(c4cccc(Cl)c4)CC3)c21	x	1%	x	-3%	x	x
CC(=O)Nc1ccc(NC(=O)COc2cc(O)c3c(c2)OC(C)(C)CC3=O)cc1	x	21µM*	11%	x	10%	2%
COc1ccc(N=C2C(=Nc3ccc(OC)cc3)N(c3ccc(OC)cc3)C(=S)N2C(=O)c2ccc(OC)cc2)cc1	-3%	u	0%	4%	0%	3%
O=C(COC(=O)C1CC1)Nc1ccc(OC(F)F)cc1	-2%	u	0%	-6%	10%	0%
COc1ccc(NC(=O)CN(C)C(=O)c2ccc(NS(=O)(=O)c3cccc([N+](=O)[O-])c3)cc2)cc1	x	24µM*	3%	x	-3%	-2%
Cc1ccc2nc(-c3ccc(N)cc3)sc2c1S(=O)(=O)O	x	x	x	14µM*	x	x
CCCCCCC[C@@H](C/C=C/CCC(=O)N(C)C/C(=C/Cl)C/C(=C\C(=O)N1CC(OC)=CC1=O)OC)OC	x	x	x	x	2.1µM*	x
